# Sampled rows, rich in hits. Any-hit rate of the full collection: about 7.4%.
# FLuc inh-1: blocks purified firefly luciferase enzyme activity; P08659; purified P. pyralis luciferase, luminescence, biochemical; Potency, µM (top dose mostly 115 µM), hits mostly inhibitors; 2.5% of 76,000 active; AID 1347043; note: nearly all actives have a fitted effect of over 65% in size
# Target sequence (P08659 whole entry, looked up): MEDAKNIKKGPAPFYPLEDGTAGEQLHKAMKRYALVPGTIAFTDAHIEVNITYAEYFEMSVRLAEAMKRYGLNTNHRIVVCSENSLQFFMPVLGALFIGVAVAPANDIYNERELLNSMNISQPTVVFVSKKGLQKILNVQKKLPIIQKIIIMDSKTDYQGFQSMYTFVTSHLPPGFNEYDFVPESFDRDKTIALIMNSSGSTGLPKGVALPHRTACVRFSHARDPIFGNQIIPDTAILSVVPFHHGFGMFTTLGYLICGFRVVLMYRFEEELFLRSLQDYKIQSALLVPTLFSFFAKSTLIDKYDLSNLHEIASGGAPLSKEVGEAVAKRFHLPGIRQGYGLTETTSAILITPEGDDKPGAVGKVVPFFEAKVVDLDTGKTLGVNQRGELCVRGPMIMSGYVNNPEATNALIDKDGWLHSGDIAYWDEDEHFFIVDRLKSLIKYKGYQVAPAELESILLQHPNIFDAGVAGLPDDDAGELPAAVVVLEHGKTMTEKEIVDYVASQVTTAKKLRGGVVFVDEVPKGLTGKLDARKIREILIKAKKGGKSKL
#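 Purified P. pyralis luciferase (10nM final) in 50mM Tris acetate pH 7.5, 10mM Mg acetate, 0.01% Tween-20, 0.05% BSA with 10uM D-luciferin and 10uM ATP. Compounds titrated qHTS. Luminescence imaged on CCD.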
# NPR1 antag: antagonists of human natriuretic peptide receptor Npr1; Potency, µM (highest dose often 46.3 µM), actives largely listed as inhibitors; 1.6% of 76,000 active; HEK293 hNpr1 GloSensor cGMP, ANP-stimulated luminescence; calls by dose curve; note: nearly all actives have a fitted effect of over 60% in size
#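 Compound pre-incubated 30 min at room temperature on GloSensor-loaded HEK293 cells stably carrying hNpr1 and the pGS-40F cGMP biosensor. Stimulation uses hNppA at 0.1 nM final; luminescence is taken at baseline and 20 min post-agonist.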
# HEK cytotox: cytotoxic compounds in HEK 293 cells; HEK 293 viability, ATP luminescence (CellTiter-Glo), 48-72 h; Potency, µM (titrated, usually from 115 µM), most hits filed as inhibitors; 6.6% of 94,000 active; AID 1345083; note: nearly all actives have a fitted effect of over 60% in size
#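 ATP-coupled CellTiter-Glo luminescence served as viability read-out, recorded 10 min after reagent addition at room temperature. HEK 293 cells, 250 cells/well, had been incubated with pintool-transferred compound for 48 or 72 hr at 37 degree Celsius.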
# HEK293 viab: counter-screen for SNCA expression inhibitors: cell viability | AID 1671193 | HEK-293-SNCA-luc viability, GF-AFC fluorescence, 24 h | Potency, µM (series often up to 57.1 µM), hits mostly cytotoxic | 0.12% of 150,000 active; note: nearly all actives have a fitted effect of over 30% in size
#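 HEK-293-SNCA-luc cells (1500/well) plated 24 h, then exposed 24 h to a dilution series; GF-AFC added 30 min at 37C, fluorescence 405/540 nm; normalised to medium-only and DMSO wells, Hill fit.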
# NIH3T3 tox: kills NIH 3T3 cells. 4.3% of 94,000 active. Potency, µM (top dose mostly 96.7 µM), actives largely listed as inhibitors. NIH 3T3 viability, CellTiter-Glo ATP luminescence, 48-72 h; note: nearly all actives have a fitted effect of over 55% in size
#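 Viability of NIH 3T3 cells after 48 or 72 hr compound treatment at 37 °C was assessed by CellTiter-Glo, with luminescence imaged following a 10 min room-temperature step.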
# SNCA expr inhib: inhibitors of alpha-synuclein (SNCA) gene expression. Potency, µM (highest dose often 57.2 µM), hits mostly inhibitors. 0.17% of 140,000 active. HEK-293 SNCA-luciferase knock-in, luminescence, 24 h; note: nearly all actives have a fitted effect of over 45% in size
# FLuc SDR no ATP: binders stabilizing firefly luciferase, without ATP | shares compounds with FLuc inh-1 | Purified FLuc-C-HiBiT, Nano-Glo HiBiT luminescence, no ATP | Potency, µM (titrated, usually from 32.7 µM), hits mostly activators | 7.8% of 1,300 active; note: nearly all actives have a fitted effect of over 55% in size
# FLuc SDR ATP: stabilizes firefly luciferase with ATP present | shares compounds with FLuc inh-1 | purified FLuc-C-HiBiT + ATP, HiBiT complementation luminescence | Potency, µM (highest dose often 32.7 µM), hits mostly activators | 8.7% of 1,300 active | AID 1963319;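 note: signal reports ligand binding via conformational change of the enzyme rather than luciferase catalysis; nearly all actives have a fitted effect of over 55% in size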
# FLuc inh-2: blocks firefly luciferase enzymatic activity; shares compounds with FLuc inh-1; purified FLuc-C-HiBiT enzyme, luciferin luminescence; Potency, µM (doses to about 32.7 µM), most hits filed as inhibitors; 42% of 1,300 active; AID 1963320; note: nearly all actives have a fitted effect of over 70% in size
# Hits are given with their value; . = inactive; ? = inconclusive; / = no result shown. Unless noted, calls come from the whole dose curve; as a rule, active = well fitted curve in the direction sought with a large enough effect; inconclusive = small, poorly fitted or top-dose-only effect, or another doubt; inactive = no such curve, though single readings can be large; an effect the other way counts as inactive or inconclusive.
SMILES,FLuc inh-1,NPR1 antag,HEK cytotox,HEK293 viab,NIH3T3 tox,SNCA expr inhib,FLuc SDR no ATP,FLuc SDR ATP,FLuc inh-2
O=C(CN1C(=O)CNC1=O)N[C@H](c1ccc2c(c1)CCO2)C1CC(O)C1 (stereo not given in full),.,.,.,.,.,.,/,/,/
COC1C(=O)N(C2CCN(C(=O)c3cnn(C)c3)CC2)C12CCOCC2 (stereo not given),.,.,.,.,.,.,/,/,/
O=C(COc1ccccc1[N+](=O)[O-])Nc1ccc(-c2nc3ccccc3s2)cc1,/,/,/,.,/,.,.,.,.
CCOCCC(=O)N1CC[C@@H]2[C@@H](CCC(=O)N2CCc2ccccn2)C1,.,.,?,.,.,.,/,/,/
Cc1ccc(C2Cn3nnc(C(=O)N4CCC(C(=O)NCc5ccncc5)CC4)c3CO2)cc1 (stereo not given),14µM,.,.,.,.,.,.,?,?
Cc1ccc(Cl)cc1NC(=O)c1cc(-c2ccc3c(c2)OCCO3)on1,/,/,/,.,/,?,?,?,1.8µM
COC(=O)[C@@H]1Cc2ncn(C)c2CN1C(=O)C(C)(C)C,.,.,.,.,.,.,/,/,/
COc1ccc2cc(C3CN(C(=O)CNC(=O)C(C)C)CCO3)ccc2c1 (stereo not given),8.9µM,.,.,.,.,.,?,?,?
Cc1cccc(CN2CCC3(CC2)CC2C(=O)NCCN2C3)c1 (stereo not given),.,.,.,.,.,.,/,/,/
CCC(O)c1cc2n(n1)CCN(C(=O)CCc1cn3ccccc3n1)C2 (stereo not given),.,.,.,.,.,.,/,/,/
CC(=O)Nc1cccc(-c2ccc(COc3ccc4c(cnn4CCC(=O)O)c3)cc2)c1,0.71µM,.,?,.,?,.,?,?,1µM
CC(=O)O[C@H]1C[C@@H]2CC[C@H]3[C@H]4C[C@H]([N+]5(C)CCCCC5)[C@@H](OC(C)=O)[C@@]4(C)CC[C@@H]3[C@@]2(C)C[C@H]1[N+]1(C)CCCCC1,/,/,/,.,/,.,/,/,/
O=C(N1c2ccccc2CC1c1noc(C2CCOCC2)n1)C1(c2ccccc2)CC1 (stereo not given),8.9µM,.,?,.,.,.,.,.,?
COc1ccc(CN2C=C(C(=O)OCc3noc(-c4cccc(F)c4)n3)C(C)=NS2(=O)=O)cc1,.,.,.,.,.,.,/,/,/
CC(=O)NC1(C)CN(Cc2ccc(-c3ccccc3OCc3ccccc3)s2)C1,7.1µM,?,40µM,.,28µM,.,.,.,?
O=C(Nc1ccc2c(c1)OCCO2)C1CN(S(=O)(=O)C2CC2)CC12CCCCC2 (stereo not given),1.1µM,?,?,.,.,?,?,?,4.4µM
COC(=O)C1(C)CCCC2(C)c3ccc(C(C)C)cc3C(O)C(O)C12 (stereo not given),/,/,/,.,/,/,/,/,/
CN(Cc1ccccc1)Cc1ccccc1OCC(O)CN1CCCCC1 (stereo not given),.,.,?,.,.,.,/,/,/
Cn1ccc(NC(=O)C2(C)CCCc3cnc(Nc4ccccc4)nc32)n1 (stereo not given),.,.,?,.,?,.,/,/,/
Cc1cccc(NC(=O)c2cc(-c3ccc4c(c3)OCCO4)on2)c1,/,/,/,.,/,?,5µM,?,0.44µM
CNc1ccc(-c2noc([C@@H]3CCCN3Cc3cnc4ccccc4c3)n2)cn1,.,.,?,.,?,.,/,/,/
COc1ccccc1CN1CC(CNC(=O)c2ccccc2)C2(C1)CN(c1ccccc1)C2 (stereo not given),.,.,?,.,?,.,/,/,/
CC(C)c1cnc(N2CCC(COc3ccc4c(cnn4CCC(=O)O)c3)CC2)nc1,14µM,.,?,.,?,.,.,.,?
COCC(=O)Nc1nc2c(s1)C[C@]1(C)CC[C@@H]3[C@H](OC(=O)[C@H]3C)[C@H]1[C@@H]2C,0.63µM,5.6µM,?,.,.,?,6.4µM,4.5µM,1.6µM
O=C(Nc1ccc2c(c1)OCCO2)N1CC(c2nc(CCOCC3CC3)no2)C1,11µM,.,?,.,.,.,.,.,?
NS(=O)(=O)c1cccc(N=Cc2c(O)[nH]c3ccccc23)c1,/,/,/,/,/,/,.,.,.
COC(=O)CCNC(=O)C1c2ccccc2C(=O)N(C2CCCCC2)C12CCCCC2 (stereo not given),.,.,?,?,.,.,/,/,/

# From PubChem BioAssay
